Experiment [1] in a line: growth inhibition of DIPG glioma cells, dose response, cell-based, SU-DIPG-IV, MIPE4.0, CellTiter-Glo, qHTS (AID 1347063; cut-off not given, nearly all actives have AC50 up to about 30 µM;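 also: compound exposure lasted 48 hours before the viability readout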). The conditions noted are these: SU-DIPG-IV viability, CellTiter-Glo ATP luminescence. Background: Cellular ATP, detected with luciferase, serves as a proxy for viable cell number.
A short description of experiment [2]: growth inhibition of DIPG glioma cells, dose response, cell-based, SU-DIPG-XIII, MIPE5.0, CellTiter-Glo, qHTS (AID 1347064; cut-off not given, nearly all actives have AC50 up to about 23 µM;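 as to AC50: cells exposed to compound for 48 hours before the viability read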). The conditions noted are these: SU-DIPG-XIII viability, CellTiter-Glo ATP luminescence.
A short description of experiment [3]: viability loss in pontine glioma line – cell-based, SU-DIPG-XXV, MIPE5.0, CellTiter-Glo, qHTS, dose response (AID 1347065; cut-off not given, nearly all actives have AC50 up to about 26 µM;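 also: cells exposed to compound for 48 hours before ATP readout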). The conditions noted are these: CellTiter-Glo ATP luminescence.
A short description of experiment [4]: JHH-DIPG-1 glioma cell viability, MIPE5.0 library, CellTiter-Glo luminescence, qHTS (AID 1347067; cut-off not given, nearly all actives have AC50 up to about 26 µM;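 also: cells exposed to compound for 48 hours before readout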). The conditions noted are these: JHH-DIPG-1 glioma viability, CellTiter-Glo ATP luminescence.
A short description of experiment [5]: ovarian cancer cell viability with rucaparib, profiling panel, oncology-focused library, rucaparib conditional (AID 1508598). The settings on record: patient-derived ovarian cancer cells, CellTiter-Glo viability, 144 h, stronger effect = lower value.
Experiment [6] is described as follows: SU-DIPG-VI glioma cell viability, MIPE4.0 library, CellTiter-Glo luminescence, qHTS (AID 1347066; cut-off not given, nearly all actives have AC50 up to about 30 µM;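 also: cells exposed to compound for 48 hours before readout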). The conditions noted are these: CellTiter-Glo ATP luminescence.
Experiment [7] in a line: SU-DIPG-XXV glioma cell viability, MIPE5.0 library, qHTS (AID 1347068; cut-off not given, nearly all actives have IC50 up to about 30 µM;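 as to IC50: cells exposed to compound for 48 hours before viability readout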). (qHTS replaces the single test concentration by a dilution series.)
Experiment [8] is described as follows: modifiers of HSF1 nuclear foci, imaging, Selleck Cancer Library (AID 1347162; in the data active = plate-normalised HSF1 focus index below about 0.46). The conditions noted are these: human cells, at 10 µM; SSMD: measured here: HSF1 foci SSMD mean; cell count: measured here: cell number; plate-normalised HSF1 focus index: stronger effect = lower value.
[9] abbreviates: at 0.000305 µM, OCI-C5x cells, with rucaparib 10 µM, 100% = cells with rucaparib alone.
Where [10] appears, read: at 0.000305 µM, OCI-C5x cells, without rucaparib.
The mark [11] stands for this setting: at 0.000305 µM, OCI-P5x cells, with rucaparib 20 µM, 100% = cells with rucaparib alone.
Setting [12] is: at 0.000305 µM, OCI-P5x cells, without rucaparib.
The mark [13] stands for this setting: at 0.00122 µM, OCI-C5x cells, with rucaparib 10 µM, 100% = cells with rucaparib alone.
Setting [14] is: at 0.00122 µM, OCI-C5x cells, without rucaparib.
Setting [15] is: at 0.00122 µM, OCI-P5x cells, with rucaparib 20 µM, 100% = cells with rucaparib alone.
[16] abbreviates: at 0.00122 µM, OCI-P5x cells, without rucaparib.
The mark [17] stands for this setting: at 0.00488 µM, OCI-C5x cells, with rucaparib 10 µM, 100% = cells with rucaparib alone.
The mark [18] stands for this setting: at 0.00488 µM, OCI-C5x cells, without rucaparib.
The mark [19] stands for this setting: at 0.00488 µM, OCI-P5x cells, with rucaparib 20 µM, 100% = cells with rucaparib alone.
[20] abbreviates: at 0.00488 µM, OCI-P5x cells, without rucaparib.
Setting [21] is: at 0.0195 µM, OCI-C5x cells, with rucaparib 10 µM, 100% = cells with rucaparib alone.
Where [22] appears, read: at 0.0195 µM, OCI-C5x cells, without rucaparib.
Where [23] appears, read: at 0.0195 µM, OCI-P5x cells, with rucaparib 20 µM, 100% = cells with rucaparib alone.
[24] abbreviates: at 0.0195 µM, OCI-P5x cells, without rucaparib.
[25] abbreviates: at 0.0781 µM, OCI-C5x cells, with rucaparib 10 µM, 100% = cells with rucaparib alone.
Where [26] appears, read: at 0.0781 µM, OCI-C5x cells, without rucaparib.
Where [27] appears, read: at 0.0781 µM, OCI-P5x cells, with rucaparib 20 µM, 100% = cells with rucaparib alone.
Where [28] appears, read: at 0.0781 µM, OCI-P5x cells, without rucaparib.
Setting [29] is: at 0.313 µM, OCI-C5x cells, with rucaparib 10 µM, 100% = cells with rucaparib alone.
[30] abbreviates: at 0.313 µM, OCI-C5x cells, without rucaparib.
Setting [31] is: at 0.313 µM, OCI-P5x cells, with rucaparib 20 µM, 100% = cells with rucaparib alone.
[32] abbreviates: at 0.313 µM, OCI-P5x cells, without rucaparib.
[33] abbreviates: at 1.25 µM, OCI-C5x cells, with rucaparib 10 µM, 100% = cells with rucaparib alone.
Where [34] appears, read: at 1.25 µM, OCI-C5x cells, without rucaparib.
The mark [35] stands for this setting: at 1.25 µM, OCI-P5x cells, with rucaparib 20 µM, 100% = cells with rucaparib alone.
Where [36] appears, read: at 1.25 µM, OCI-P5x cells, without rucaparib.
[37] abbreviates: at 5 µM, OCI-C5x cells, with rucaparib 10 µM, 100% = cells with rucaparib alone.
Setting [38] is: at 5 µM, OCI-C5x cells, without rucaparib.
The mark [39] stands for this setting: at 5 µM, OCI-P5x cells, with rucaparib 20 µM, 100% = cells with rucaparib alone.
Setting [40] is: at 5 µM, OCI-P5x cells, without rucaparib.

Records with an inconclusive call do not appear. The source made the active and inactive calls.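 The calls were made as follows, unless noted: active = normalized viability below 100% at a tested concentration; inactive = the rest.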

Here are results for seven compounds from PubChem BioAssay.

By AC50 is commonly meant the concentration giving half of the maximal activity seen. For orientation: viability means a read-out of living cells in per cent, often relative to untreated cells. What is called IC50 is the concentration needed to halve the response being measured.

For `CNc1nc(-c2ccc3c(N)n[nH]c3c2)cc(N2C[C@@H](C(=O)NC3CCCCC3)CC[C@H]2C)n1`, the AC50 is 20.9 µM (active) in experiment [1], 18.6 µM (active) in experiment [2], 6.61 µM (active) in experiment [3] and 14.8 µM (active) in experiment [4]. Also, the viability in experiment [5] (setting [9]) is 103% (inactive); in experiment [5] (setting [10]), 113% (inactive); in experiment [5] (setting [11]), 103% (inactive); in experiment [5] (setting [12]) it was 106% (inactive); in experiment [5] (setting [13]), 124% (inactive); in experiment [5] (setting [14]) it was 115% (inactive). Further, the viability in experiment [5] (setting [15]) was 97.7% (active); in experiment [5] (setting [16]), 102% (inactive); in experiment [5] (setting [17]) it was 116% (inactive); in experiment [5] (setting [18]), 111% (inactive); in experiment [5] (setting [19]), 100% (inactive); in experiment [5] (setting [20]), 104% (inactive). Further, the viability in experiment [5] (setting [21]) is 119% (inactive); in experiment [5] (setting [22]), 115% (inactive); in experiment [5] (setting [23]) it was 92.7% (active); in experiment [5] (setting [24]), 96.7% (active); in experiment [5] (setting [25]) it was 117% (inactive); in experiment [5] (setting [26]), 120% (inactive). For the same compound, the viability is 102% (inactive) in experiment [5] (setting [27]); 98.2% (active) in experiment [5] (setting [28]); 107% (inactive) in experiment [5] (setting [29]); 113% (inactive) in experiment [5] (setting [30]); 91% (active) in experiment [5] (setting [31]); 91.1% (active) in experiment [5] (setting [32]). For the same compound, the viability in experiment [5] (setting [33]) was 112% (inactive); in experiment [5] (setting [34]), 122% (inactive); in experiment [5] (setting [35]), 90% (active); in experiment [5] (setting [36]) it was 93.4% (active); in experiment [5] (setting [37]) it was 67.5% (active); in experiment [5] (setting [38]), 155% (inactive). Further, the results for the viability in experiment [5] (setting [39]) and in experiment [5] (setting [40]) were 22.3% (active) and 84.2% (active), respectively.

For the compound `NC(=O)c1cccc2[nH]c(-c3ccc([C@H]4CCCN4)cc3F)nc12`, the compound was called inactive in experiment [1], in experiment [6] and in experiment [7].

As to `COC[C@H](c1ccc(C(F)(F)F)cc1)N1CCN(C2(C)CCN(C(=O)c3c(C)ncnc3C)CC2)C[C@H]1C`, the AC50 in experiment [1] was 11.8 µM (active). The result in experiment [6] was inactive.

`Cc1c(C(=O)N2CCOc3ccc(-c4ccc(N)nc4)cc3C2)ccc(S(C)(=O)=O)c1F`: the AC50 was 2.95 µM (active) in experiment [2] and 4.17 µM (active) in experiment [3].

As for `O=C(O)c1ccc(CCCc2ccc(OCCc3ccc(F)cc3)cc2)o1`, the call in experiment [2] was inactive.

Turning to `CC[C@H](Nc1ncnc2nc[nH]c12)c1nc2cccc(F)c2c(=O)n1-c1ccccc1`, the AC50 in experiment [1] was 16.6 µM (active). Moreover, the compound was classed as inactive in experiment [2], in experiment [4] and in experiment [7]. For the same compound, in experiment [8], the SSMD turned out to be 2.21. The compound also gave a cell count in experiment [8] of 7370. In addition, the plate-normalised HSF1 focus index in experiment [8] is 1.08 (inactive). The viability in experiment [5] (setting [9]) is 99.3% (active); in experiment [5] (setting [10]) it was 121% (inactive); in experiment [5] (setting [11]), 96.5% (active); in experiment [5] (setting [12]) it was 104% (inactive); in experiment [5] (setting [13]) it was 104% (inactive); in experiment [5] (setting [14]) it was 124% (inactive). For the same compound, the viability in experiment [5] (setting [15]) is 98.6% (active); in experiment [5] (setting [16]) it was 105% (inactive); in experiment [5] (setting [17]), 108% (inactive); in experiment [5] (setting [18]), 116% (inactive); in experiment [5] (setting [19]), 82.2% (active); in experiment [5] (setting [20]) it was 96.9% (active). In addition, the viability in experiment [5] (setting [21]) is 101% (inactive); in experiment [5] (setting [22]), 138% (inactive); in experiment [5] (setting [23]), 87.8% (active); in experiment [5] (setting [24]), 105% (inactive); in experiment [5] (setting [25]) it was 110% (inactive); in experiment [5] (setting [26]), 129% (inactive). For the same compound, the viability is 96.3% (active) in experiment [5] (setting [27]); 104% (inactive) in experiment [5] (setting [28]); 105% (inactive) in experiment [5] (setting [29]); 119% (inactive) in experiment [5] (setting [30]); 103% (inactive) in experiment [5] (setting [31]); 115% (inactive) in experiment [5] (setting [32]). Moreover, the viability in experiment [5] (setting [33]) is 103% (inactive); in experiment [5] (setting [34]), 139% (inactive); in experiment [5] (setting [35]), 105% (inactive); in experiment [5] (setting [36]), 109% (inactive); in experiment [5] (setting [37]), 110% (inactive); in experiment [5] (setting [38]), 133% (inactive). Moreover, the viability is 98.1% (active) in experiment [5] (setting [39]) and 102% (inactive) in experiment [5] (setting [40]).

Consider `CN(C)CC[C@H](CSc1ccccc1)Nc1ccc(S(=O)(=O)NC(=O)c2ccc(N3CCN(Cc4ccccc4-c4ccc(Cl)cc4)CC3)cc2)cc1[N+](=O)[O-]`, for which the AC50 in experiment [1] was 7.43 µM (active); in experiment [3], 0.934 µM (active); in experiment [6], 2.35 µM (active); in experiment [4] it was 16.6 µM (active). The IC50 in experiment [7] was 13.2 µM (active). This compound showed an SSMD in experiment [8] of -3.9. Besides, in experiment [8], the cell count came to 6950. Besides, the plate-normalised HSF1 focus index in experiment [8] was 0.864 (inactive). In addition, the viability was 121% (inactive) in experiment [5] (setting [9]); 119% (inactive) in experiment [5] (setting [10]); 148% (inactive) in experiment [5] (setting [11]); 108% (inactive) in experiment [5] (setting [12]); 119% (inactive) in experiment [5] (setting [13]); 124% (inactive) in experiment [5] (setting [14]). Further, the viability in experiment [5] (setting [15]) was 135% (inactive); in experiment [5] (setting [16]), 102% (inactive); in experiment [5] (setting [17]) it was 109% (inactive); in experiment [5] (setting [18]), 114% (inactive); in experiment [5] (setting [19]), 141% (inactive); in experiment [5] (setting [20]), 108% (inactive). In addition, the viability in experiment [5] (setting [21]) is 85.3% (active); in experiment [5] (setting [22]) it was 114% (inactive); in experiment [5] (setting [23]), 140% (inactive); in experiment [5] (setting [24]) it was 101% (inactive); in experiment [5] (setting [25]) it was 79.6% (active); in experiment [5] (setting [26]), 103% (inactive). The viability is 135% (inactive) in experiment [5] (setting [27]); 99.6% (active) in experiment [5] (setting [28]); 69% (active) in experiment [5] (setting [29]); 46.2% (active) in experiment [5] (setting [30]); 121% (inactive) in experiment [5] (setting [31]); 96.5% (active) in experiment [5] (setting [32]). For the same compound, the viability in experiment [5] (setting [33]) is 62.2% (active); in experiment [5] (setting [34]), 91.3% (active); in experiment [5] (setting [35]), 130% (inactive); in experiment [5] (setting [36]), 91.4% (active); in experiment [5] (setting [37]), 7.96% (active); in experiment [5] (setting [38]), 22.6% (active). In addition, the viability in experiment [5] (setting [39]) is 9.56% (active); in experiment [5] (setting [40]), 75.3% (active).
